High-throughput results as filed in PubChem BioAssay.
TIM10 inh – inhibits growth of TIM10 yeast strain; AID 463195; 1.4% of 330,000 active; inhibition, % at 10 µM; S. cerevisiae TIM10 strain growth, BacTiter-Glo luminescence, 24 h;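 active = inhibition of 40% or more at the single tested concentration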;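 also: wild-type TIM10 isogenic control strain grown at permissive 25 °C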
NALP1 inh – NALP1 inhibition. S. cerevisiae NALP1/ASC/caspase-1 growth, X-gal OD620, 72 h. inhibition, % at 10 µM. 0.61% of 280,000 active. AID 2071; in the data active = inhibition mostly above about 24%, no sharp cut-off; inactive = mostly below about 32%
tim10-1 inh – growth inhibitors of tim10-1 mutant yeast; S. cerevisiae tim10-1 ts strain growth, BacTiter-Glo, 24 h; inhibition, % at 20 µM; 2.2% of 330,000 active; AID 463190;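 active = inhibition of at least 40%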;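 also: mutant grown at 25 °C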
NALP3 yeast inh – blocks the NALP3 inflammasome reconstituted in yeast; Yeast reconstituted NLRP3/ASC/caspase-1, beta-gal luminescence, 24 h; inhibition, % at 10 µM; 0.39% of 330,000 active;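 active = inhibition of 50% or more; inactive = inhibition below 50%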
tim23-1 inh – growth inhibitors of tim23-1 mutant yeast | S. cerevisiae tim23-1 growth, BacTiter-Glo luminescence, 24 h | inhibition, % at 20 µM | 1.3% of 330,000 active;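 active = growth inhibition of the mutant yeast at or above 50%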;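 also: temperature-sensitive mutant grown at 25 °C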
PfHsp90 yeast 2 – inhibits growth of yeast expressing Plasmodium falciparum Hsp90 | S. cerevisiae expressing PfHsp90, BacTiter-Glo ATP, 48 h; yeast lacking PDR1 and PDR3 efflux regulators | inhibition, % at 9.4 µM | 0.32% of 310,000 active | AID 504621;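 active = every replicate shows inhibition above about 80%, whatever the replicate mean, limit read from the data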
NALP3 yeast conf – confirmation of NALP3 inhibitors in yeast; shares compounds with NALP3 yeast inh; yeast expressing human NALP3, luminescence; inhibition, % at 10 µM; 81% of 1,300 active; in the data active = inhibition above about 48%
Casp1 ASC ctr – counter-screen for NALP3 inhibitors: yeast caspase-1-ASC. shares compounds with NALP3 yeast inh. yeast expressing Caspase-1-ASC, luminescence counter screen. inhibition, % at 10 µM. 66% of 1,000 active
NALP3 yeast rt – confirmation retest of NALP3 inhibitors in yeast | yeast expressing human NALP3, luminescence read-out | shares compounds with NALP3 yeast inh | inhibition, % at 10 µM | 53% of 1,000 active
Hits are given with their value; i = inactive; nt = no result shown. An excerpt weighted towards active compounds, which were near 4.2% of everything screened. Rule as the data show it, unless noted: active = inhibition above about 50%; inactive = the rest.

SMILES | TIM10 inh | NALP1 inh | tim10-1 inh | NALP3 yeast inh | tim23-1 inh | PfHsp90 yeast 2 | NALP3 yeast conf | Casp1 ASC ctr | NALP3 yeast rt
Cc1ccc(S(=O)(=O)NCCc2cccs2)cc1 | i | i | i | i | i | i | nt | nt | nt
Cc1ccc(N2C(=O)C3ON(c4ccccc4)C(CC(C)C)C3C2=O)cc1 (stereo not given) | i | i | i | i | i | i | nt | nt | nt
COc1cccc2oc3cc(C#CC4(O)CCCCC4)ccc3c(=O)c12 | i | i | i | 56.5 | i | i | 59.8 | 62.2 | i
Cc1ccc(-c2csc(NC(=O)c3cccc(S(=O)(=O)N4CCN(C)CC4)c3)n2)cc1 | i | i | i | i | i | i | nt | nt | nt
CCCCOC(=O)CCn1c(=S)oc2ccccc21 | i | i | i | i | i | i | nt | nt | nt
Cc1cccc(NC(=S)NC2CCSc3ccccc32)c1 (stereo not given) | i | i | i | i | i | i | nt | nt | nt
CCOc1cc(N2CCOCC2)c(OCC)cc1NC(=O)CN1C(=O)NC(CC)(c2ccc(F)cc2)C1=O (stereo not given) | nt | nt | nt | nt | nt | i | nt | nt | nt
COc1ccc(NC(=O)C(Cl)=C(Cl)Cl)cn1 | i | i | i | i | i | i | nt | nt | nt
O=C(NCCCCc1ccccc1)c1ccc(Br)cc1 | i | i | i | 58.7 | i | 111.7 | 60.8 | i | i
O=C(/C=C/c1ccccc1)c1c[nH]c2ccccc12 | i | i | i | 50.2 | i | i | 62.6 | nt | nt
O=C(NNC(=O)c1c(O)c2ccccc2[nH]c1=O)c1ccccc1Br | i | i | i | 57.4 | i | i | 72.1 | i | i
O=C(CSc1nc(COc2ccccc2)nc2ccccc12)NC1CCCC1 | i | i | i | 70.6 | i | i | i | 67.2 | 55.7
OC(COC(c1ccccc1)c1ccccc1)CN1CCc2ccccc2C1 (stereo not given) | i | i | i | i | i | i | nt | nt | nt
CSc1nc(C)cc(-c2cc(C(=O)Nc3ccccc3)on2)n1 | i | nt | i | i | i | nt | nt | nt | nt
CCOC(=O)Cc1csc(NC(=O)c2cc(C)c(C)s2)n1 | i | nt | i | 65.0 | i | i | 60.0 | 79.5 | 62.8
O=C1c2cccc3c([N+](=O)[O-])ccc(c23)C(=O)N1O | i | i | i | i | i | i | nt | nt | nt
O=c1ccc(/C=C/c2ccccc2)nn1Cc1ccc(F)cc1 | i | i | i | i | i | i | nt | nt | nt
Cc1cc(C)cc(NC(=O)N2CCc3ccccc3C2)c1 | i | i | i | 53.2 | i | i | 63.8 | i | i
O=C(CNC(=O)c1ccccc1Br)N/N=C\c1cc([N+](=O)[O-])cc(Br)c1O | i | i | i | 50.8 | i | i | i | i | i
Cc1ccc(C(=O)Cn2c(NCCO)nc3ccccc32)cc1 | i | i | i | i | i | i | nt | nt | nt
Cc1cccc(C)c1NC(=O)C(C)N (stereo not given) | i | nt | i | 55.4 | i | nt | 58.6 | i | i
CCOC(=O)c1sc(=S)n(-c2cc(OC)ccc2OC)c1N | i | i | i | 97.5 | i | i | 96.2 | 71.1 | 56.9
O=C(O)c1ccccc1C(=O)NNc1cccc(Cl)n1 | i | i | i | i | i | i | nt | nt | nt
COc1ccccc1C(c1nnnn1CCc1ccccc1)N1CCN(c2ccccc2)CC1 (stereo not given) | i | i | i | i | i | i | nt | nt | nt
O=C(O)Cc1nn(Cc2ccc(Cl)cc2)c(=O)c2ccccc12 | i | i | i | i | i | i | nt | nt | nt
SMILES | TIM10 inh | NALP1 inh | tim10-1 inh | NALP3 yeast inh | tim23-1 inh | PfHsp90 yeast 2 | NALP3 yeast conf | Casp1 ASC ctr | NALP3 yeast rt
CC(C)(C)c1ccc(C(=O)NNc2ccc(F)cc2F)cc1 | i | nt | i | 53.2 | i | i | i | nt | nt
O=C(CCN1C(=O)/C(=C\c2cccs2)SC1=S)NC1=NCCS1 | i | i | i | i | i | i | nt | nt | nt
O=C(Nc1ccc(Br)cc1)c1ccccc1Br | i | i | i | i | i | i | nt | nt | nt
O=C(Cc1cccc(Cl)c1)Nc1ccc(Br)cc1 | i | i | i | 54.2 | i | i | i | 57.4 | i
CC1COc2c(N3CCN(C)CC3)c(F)cc3c(=O)c(C(=O)O)cn1c23 (stereo not given) | i | nt | i | i | i | i | nt | nt | nt
CN1CCN(c2ccccc2NC(=O)c2cc3c(s2)-c2ccccc2OC3)CC1 | i | nt | i | 70.7 | i | i | 76.2 | 81.8 | 75.5
Cc1nc(SCc2ccc(OCCC(C)C)cc2)n[nH]1 | i | i | i | 76.3 | i | i | 83.5 | 93.2 | 89.2
COc1ccc(-c2ccc(S(=O)(=O)N3CCCC3)cc2)cc1 | i | i | i | 52.8 | i | i | i | 54.5 | i
CS(=O)(=O)c1ccc(Cl)c(NC(=O)CN2CCN(C(=O)c3cccs3)CC2)c1 | i | nt | i | i | i | nt | nt | nt | nt
Cc1cccc(OCCNc2cc(N3CCN(C)CC3)ccc2[N+](=O)[O-])c1 | i | i | i | i | i | i | nt | nt | nt
Nc1c(-c2cccc(Cl)c2)cnn1-c1cccc(C(F)(F)F)c1 | i | i | i | 53.5 | i | i | 72.5 | 65.0 | 50.2
Cc1cc(OCc2nc3ccccc3s2)ccc1N | i | i | i | 54.5 | i | i | i | nt | nt
COc1cccc(C2CC(=O)Nc3cc4c(cc32)CCC4)c1 (stereo not given) | i | i | i | i | i | i | nt | nt | nt
COc1ccc(NC(=O)c2ccc(F)c(F)c2)c2ccccc12 | i | i | i | 50.1 | i | i | 61.2 | i | i
CCOC(=O)Cn1cc(C#N)c2cccc(CC)c21 | i | i | i | i | i | i | nt | nt | nt
CC1(c2nnc(-c3ccccc3)o2)CC(c2c(Cl)cccc2Cl)=NO1 (stereo not given) | i | nt | i | 55.0 | i | i | 70.8 | i | i
NCCC(=O)N1c2ccccc2Sc2ccccc21 | i | 35.9 | i | 68.4 | i | i | 78.2 | 62.4 | 76.6
O=C(Nc1cc(Cl)ccc1O)c1cc(-c2ccco2)on1 | i | i | i | 50.2 | i | i | 65.7 | i | i
Cc1ccc(C(=O)Nc2ccc(C(=O)N/N=C/c3c[nH]c4ccccc34)cc2)cc1 | i | i | i | i | i | i | nt | nt | nt
COCCNC(=O)c1cnn2c(C(F)(F)F)cc(-c3ccc(C)cc3)nc12 | i | i | i | i | i | i | nt | nt | nt
CN(C)S(=O)(=O)Oc1ccsc1C(=O)Nc1cccc(Cl)c1 | i | i | i | i | i | i | nt | nt | nt
CCCN(CCC)CCNC(=S)Nc1ccc2nc3n(c(=O)c2c1)CCCCC3 | i | i | i | i | i | nt | nt | nt | nt
O=C1Nc2ccccc2S/C1=C/c1cccs1 | i | nt | i | 64.6 | i | i | i | nt | nt
C=CCOc1ccccc1/C=c1\sc2nc(-c3oc4ccccc4c3C)nn2c1=O | i | nt | i | i | i | nt | nt | nt | nt
COc1ccccc1-c1ccc(SCc2ccc(C)cc2)nn1 | i | i | i | 54.5 | i | i | 58.9 | 52.5 | 54.5
COc1ccc(Cn2c(=O)sc3ccccc3c2=O)cc1 | i | i | i | 50.6 | i | i | 59.5 | 60.0 | i
COC(=O)c1sc2nc3c(cc2c1N)CCCC3 | i | i | i | 51.4 | i | i | 65.5 | 64.1 | 58.1
COc1ccc(S(=O)(=O)N2CCN(c3nc(C)cc(C)n3)CC2)cc1 | i | i | i | 53.2 | i | i | 64.8 | 63.4 | 57.5
